Test [1] addresses T1, ETS1 (UniProt P14921).
T1 sequence: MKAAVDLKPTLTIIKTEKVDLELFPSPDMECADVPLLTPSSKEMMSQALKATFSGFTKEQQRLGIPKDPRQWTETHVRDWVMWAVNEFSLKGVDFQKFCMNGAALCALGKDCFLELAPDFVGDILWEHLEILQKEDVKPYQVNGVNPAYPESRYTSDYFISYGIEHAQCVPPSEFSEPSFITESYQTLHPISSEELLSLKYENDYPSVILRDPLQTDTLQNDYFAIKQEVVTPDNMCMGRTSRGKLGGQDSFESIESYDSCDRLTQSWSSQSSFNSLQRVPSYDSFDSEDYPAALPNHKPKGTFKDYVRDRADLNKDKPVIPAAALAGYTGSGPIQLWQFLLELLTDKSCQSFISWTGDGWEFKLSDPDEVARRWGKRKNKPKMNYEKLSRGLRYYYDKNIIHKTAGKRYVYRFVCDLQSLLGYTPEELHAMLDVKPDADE
The test can be described thus: ETS1 binding intensity (PBM fluorescence), ETS1 alone (arbitrary fluorescence units); higher = stronger binding. The conditions noted are these: ETS1 concentration 1 nM; RUNX1 concentration 0 nM.

Test [2] deals with T1, ETS1. The test can be described thus: ETS1 binding intensity (PBM fluorescence) in presence of RUNX1, normalised to ETS1-only experiment (arbitrary fluorescence units); higher = stronger binding. Conditions: ETS1 concentration 1 nM; RUNX1 concentration 25 nM.

As to TGCTGTTTCCTCTGCTGCCGAAGCGGTTTCTTCCAC, the ETS1 binding intensity with ETS1 [1] came to 443; with ETS1 [2], 400.

On to GGGGCGCTGCGCAGGAAGCCGCAGTCCCTCTGCGGA, for which the figures for the ETS1 binding intensity with ETS1 [1] and in the test with ETS1 [2] were 930 and 1210, respectively.

As to GTAGCCGGGTGTTCCGGAGCGCTGCGGGCAAAGCAG, the ETS1 binding intensity in the test with ETS1 [1] came to 387; with ETS1 [2], 539.

As for TGTGAGAAGCCGGATCCTGTGGTGACCCAGTGGCCT, the ETS1 binding intensity with ETS1 [1] amounted to 409; with ETS1 [2], 479.

For TTCTGGACATGCTTCCTGTGGCTTCTCTCCTGCGCT, the ETS1 binding intensity with ETS1 [1] is 845; in the test with ETS1 [2], 598.

As to ACTTACTTCCCGACGTCACAGCCTCCGACACCACAG, the ETS1 binding intensity in the test with ETS1 [1] was 471; with ETS1 [2] it was 423.

With GACACCTGAGAGGATGTGTGGCTTTGTGCTATGAGA, the ETS1 binding intensity in the test with ETS1 [1] amounted to 769; with ETS1 [2] it was 847.

Regarding GGGCAGGTGCGGATGCCGAGGAGAGTGGTCACCTCG, the values for the ETS1 binding intensity with ETS1 [1] and with ETS1 [2] were 449 and 435, respectively.

GATACTCTTCCTGTCATCCCATCCCCACAGCCTTAG: the ETS1 binding intensity amounted to 503 in the test with ETS1 [1] and 501 with ETS1 [2].

In the case of CCACGCCCCCTCCTTCCGCTGCGGGAGATAGCCACT, the ETS1 binding intensity came out at 787 in the test with ETS1 [1] and 751 with ETS1 [2].

With GAGGAAAAAGGAAACAGAAACTCCGCAACTTGCGCC, the ETS1 binding intensity in the test with ETS1 [1] came out at 503; with ETS1 [2], 411.

TAACCCGGAGCGGAAGGATCCCGCAGCGTGTGCGTA: the values for the ETS1 binding intensity with ETS1 [1] and with ETS1 [2] were 681 and 797, respectively.

For TGCAGCCGCCGCGTCCGGTCCAGCCGCAGGGCCATG, the ETS1 binding intensity with ETS1 [1] turned out to be 536; in the test with ETS1 [2], 543.

In the case of CGAAGGAGGAAGCTGCACAGGGTGTCTGTGGCTGGC, the ETS1 binding intensity with ETS1 [1] amounted to 443; in the test with ETS1 [2] it was 428.

For the sequence GCCTGAAGCAGAGGATGTGGCTTCTGGCCCTCCCCT, the figures for the ETS1 binding intensity with ETS1 [1] and with ETS1 [2] were 1460 and 1800, respectively.

As for TGGTCCACCCGGCGGAACTCGCGGTCCCGGCAGGCA, the ETS1 binding intensity is 520 with ETS1 [1] and 397 with ETS1 [2].

Regarding CAGATTTCCGGCTTCTGAGGAGCTGCCCTACCACAG, the values for the ETS1 binding intensity in the test with ETS1 [1] and with ETS1 [2] were 530 and 398, respectively.

Take AAGCCCTAGAGGAAATTAGTACGTAACCACCTTCTG: the ETS1 binding intensity in the test with ETS1 [1] was 540; with ETS1 [2], 844.

Turning to GTCACCATTTCCGGGCCTCCGCGGTGTCCCCACCCC, the ETS1 binding intensity in the test with ETS1 [1] amounted to 2560; with ETS1 [2] it was 2870.

With AGGAGAGGATGTTGCTTGAAGGTGTGGTCTCCTCCA, the ETS1 binding intensity in the test with ETS1 [1] came to 549; with ETS1 [2], 462.

For the sequence CATTCCCGAGAGACTTCCGCGCCGCAGTTTCCCTGC, the figures for the ETS1 binding intensity in the test with ETS1 [1] and in the test with ETS1 [2] were 523 and 380, respectively.

On to CGCCCTCCGGAAGAGAGGGCGGACCGCGGCCGCGCA, for which the ETS1 binding intensity was found to be 570 with ETS1 [1] and 636 with ETS1 [2].

Turning to ATGACTCATTTCCTCACTCTCTACTCCCACAGAACC, the ETS1 binding intensity turned out to be 606 with ETS1 [1] and 464 with ETS1 [2].

Turning to GATCTGCTTGGCTTCCTGTGGTCGCTGACTCACAGT, the ETS1 binding intensity with ETS1 [1] came out at 905; in the test with ETS1 [2], 1010.

With TGCACACATGAGGAAGGGGTAAGTGGTTTTCCCTAC, the values for the ETS1 binding intensity with ETS1 [1] and in the test with ETS1 [2] were 498 and 468, respectively.

TCTCTTCTCCCCATCCGCCCGAGACCACAGCCACTC: the ETS1 binding intensity was found to be 509 with ETS1 [1] and 507 in the test with ETS1 [2].

Consider CCAAAAAGGAAGGAAACCAGAAAGCCACAGAATGGT, for which the ETS1 binding intensity in the test with ETS1 [1] was 487; with ETS1 [2], 1200.

For the sequence GCTGTAGGAAATGTTATTCGCCGCGGTCAGGACAGG, the ETS1 binding intensity in the test with ETS1 [1] stood at 546; in the test with ETS1 [2] it was 710.

Take AGCCAGGAAATCCGCACCTACACAGCCCAACCACAG: the ETS1 binding intensity in the test with ETS1 [1] worked out at 582; with ETS1 [2], 435.

Take CCAGCCTCCCCTTTCCTGTCTGTGGCAGGAGCGTGC: the ETS1 binding intensity with ETS1 [1] was found to be 505; with ETS1 [2], 512.

On to CAGTTCCAGGAAGCAGCCCCAAGCTTGTGGCCCTGA, for which the ETS1 binding intensity in the test with ETS1 [1] was found to be 526; with ETS1 [2] it was 305.

On to GCGCAAGGCGCTTCCTCCCCCGCAGCGCGAGCCCCA, for which the ETS1 binding intensity in the test with ETS1 [1] worked out at 477; in the test with ETS1 [2] it was 435.

Regarding GTGGCTTCCTGCCATTGACAATTGCGGGATGGCTTT, the ETS1 binding intensity with ETS1 [1] was 529; in the test with ETS1 [2], 542.

For the sequence TGCGCCAGCCTTCCTGTCGTGGTCACCGGTGGCAGC, the ETS1 binding intensity in the test with ETS1 [1] is 446; in the test with ETS1 [2], 400.

On to ACAGCGCCTCTTCCTGCTCTACCACATCTGATGTCC, for which the ETS1 binding intensity with ETS1 [1] turned out to be 512; in the test with ETS1 [2], 352.

For the sequence CCTGACTTCCTCCTCCCCCTCCCGCCACAATTCCGC, the ETS1 binding intensity was determined as 1240 with ETS1 [1] and 1620 in the test with ETS1 [2].

For the sequence GTCCCCCTTCCGGCTGCAGGTTGAGGTTTGGAACCT, the figures for the ETS1 binding intensity in the test with ETS1 [1] and with ETS1 [2] were 511 and 560, respectively.

CCGAAGAGGAAGCTCCACAGGACCTCCGCGGTCAGC: the ETS1 binding intensity with ETS1 [1] worked out at 397; with ETS1 [2], 1000.

On to CCTGAGCGCCCGGAAGGAAGGCTGTGGTAGGTTGTC, for which the values for the ETS1 binding intensity with ETS1 [1] and in the test with ETS1 [2] were 1270 and 1570, respectively.

For the sequence TGTCCGGGCAGGAAGGGGTGCTCTGTGGGCTTGGAG, the ETS1 binding intensity in the test with ETS1 [1] is 948; in the test with ETS1 [2], 1050.

With AGTACAAAGGGGAAATGTCTCTTGGTGGTTGATAAG, the results for the ETS1 binding intensity in the test with ETS1 [1] and with ETS1 [2] were 628 and 564, respectively.

Regarding CTTGCTTGAGTCACAGGAAACCACTCAGAGGCTAAC, the values for the ETS1 binding intensity with ETS1 [1] and in the test with ETS1 [2] were 2600 and 2860, respectively.

Consider GCTCGCGTCATCCTGCAGCGCCGACACCACAGACAC, for which the values for the ETS1 binding intensity with ETS1 [1] and with ETS1 [2] were 501 and 505, respectively.

On to TGGGGTTTCCTGGGGAGAAACTTAGCCCTACCACAC, for which the results for the ETS1 binding intensity with ETS1 [1] and with ETS1 [2] were 527 and 485, respectively.

Turning to CATCTACTGAGGAAGTGTAAGCCACAATAAGAAGCC, the values for the ETS1 binding intensity with ETS1 [1] and in the test with ETS1 [2] were 641 and 869, respectively.

Take AAGATGCCCCCTTCCGCTGGAAAGCGGTAATGCCCA: the ETS1 binding intensity with ETS1 [1] is 724; with ETS1 [2], 705.

With TGCTTCCGGCGGGCGCTTGCTCCCCGCGGTCCGCAC, the figures for the ETS1 binding intensity in the test with ETS1 [1] and with ETS1 [2] were 657 and 762, respectively.

Consider GAAGAAGTCAGGAAATGCTGCCGCAGCAGCCAGCCC, for which the ETS1 binding intensity with ETS1 [1] is 878; in the test with ETS1 [2] it was 1070.

Turning to TGGCAGGATGCCGTTAAATATGTAACCACATGTCTC, the ETS1 binding intensity is 500 in the test with ETS1 [1] and 1250 in the test with ETS1 [2].
